Calls of active or inactive are those of the source.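 How the source made its calls: active means compound that reduces growth-factor-driven endothelial tube area in a mixed cell culture, no cutoff stated; inactive means the rest.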
Assay: inhibition of endothelial tube formation, primary screen, imaging, VEGF stimulated, CD31 staining, tube area, NPC library (AID 1117340)
Conditions: VEGF-stimulated ADSC/ECFC co-culture, at 10 µM, stronger effect = higher value

Structure (SMILES)	tube area decrease
Cc1cccc(C)c1NC(=O)CN(CC(=O)O)CC(=O)O	-22.7% (inactive)
CCCCCCCCCCOCC(O)CN (stereo unspecified)	65% (active)
Nc1ccc([N+](=O)[O-])c(C(F)(F)F)c1	1.1% (inactive)
CC1(C)OC[C@@H]2O[C@@]3(C(=O)O)OC(C)(C)O[C@H]3[C@@H]2O1	-12.4% (inactive)
CC(O)CCCCn1c(=O)c2c(ncn2C)n(C)c1=O (stereo unspecified)	-9.4% (inactive)
CC(=O)OC[C@H]1O[C@@](COC(C)=O)(O[C@H]2O[C@H](COC(C)=O)[C@@H](OC(C)=O)[C@H](OC(C)=O)[C@H]2OC(C)=O)[C@@H](OC(C)=O)[C@@H]1OC(C)=O	0.8% (inactive)
CCc1oc2ccccc2c1C(=O)c1cc(I)c(O)c(I)c1	108% (active)
CCCCC(C)(O)CC=C[C@H]1[C@H](O)CC(=O)[C@H]1CCCCCCC(=O)OC (stereo partly specified)	-9.4% (inactive)
O=C1c2ccccc2CCc2ccccc21	-5.3% (inactive)
Nc1c(NC/C=C\COc2cc(CN3CCCCC3)ccn2)c(=O)c1=O	1% (inactive)
Oc1ccccc1-c1nnco1	-3.9% (inactive)
C=CCNc1nc(NCC=C)nc(N2CCN(C(c3ccc(F)cc3)c3ccc(F)cc3)CC2)n1	17.9% (inactive)
O=Cc1ccccc1C=O	9.9% (inactive)
CC(=O)OC[C@H]1O[C@@H](n2ncc(=O)[nH]c2=O)[C@H](OC(C)=O)[C@@H]1OC(C)=O	47.8% (active)
Oc1cccc(O)c1O	24.9% (inactive)
CCCC(=O)O[C@]1(C(=O)CC)CC[C@H]2[C@@H]3CCC4=CC(=O)CC[C@]4(C)[C@H]3[C@@H](O)C[C@@]21C	-2.7% (inactive)

From PubChem BioAssay
